Shiga inhibitor: A qHTS for Small Molecule Inhibitors of Shiga Toxin; AID 2315, 2010; 290,000 tested, 9.2% active; Vero cells, Shiga toxin protein synthesis inhibition reporter; inhibition, % at 38.7 µM; in the data active = inhibition mostly above about 28%, no sharp cut-off; inactive = mostly below about 43%; note: 0% is about no effect
HCV inhibitor: qHTS Assay for Inhibitors of Hepatitis C Virus (HCV) | Huh7.5.1 HCVcc-Cre infection, luciferase reporter, 44 h | Potency, µM (top dose mostly 41.8 µM), without a hit: at the top dose activity change, negative = inhibition, usual class: inhibitors | 340,000 tested, 3.4% active; note: potency is the fitted concentration of half-maximal effect; % is set by controls: 0 for no effect and ±100 for the full control effect
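A cell-based infection assay in which seeded cells (1,000 per well) receive test compound after 4 h, are inoculated with HCVcc-Cre at approximately 0.5 moi, and are incubated 44 h before luminescence detection.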
Cycloheximide cs: Cycloheximide Counterscreen for Small Molecule Inhibitors of Shiga Toxin; cell reporter, cycloheximide protein synthesis inhibition counterscreen; AID 2314, 2010; 300,000 tested, 12% active; max response, %; in the data active = max response mostly above about 13%, no sharp cut-off; inactive = mostly below about 14%; note: read at 38.3 µM for the half of the compounds with a filed dose; 0% is about no effect
Pf growth 96h: Primary qHTS for delayed death inhibitors of the malarial parasite plastid, 96 hour incubation; P. falciparum luciferase reporter growth, 96 h; Potency, µM (series often up to 28.7 µM), for inactives: at the top dose activity change, negative = inhibition, hits mostly inhibitors; 320,000 tested, 6.9% active; AID 504834, 2011; note: potency is the fitted concentration of half-maximal effect; % is set by controls: 0 for no effect and ±100 for the full control effect
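Compounds incubated with erythrocytes infected by luciferase-expressing P. falciparum (2% hematocrit, 0.05% parasitemia final) for 96 hours, 37 C in 5% CO2. Growth inhibition scored as decreased luciferase luminescence.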
HCMV inh: qHTS Assay for inhibitors of the human cytomegalovirus (HCMV); HFF cells, HCMV-luciferase reporter, 72 h; hits give low values; activity change, negative = inhibition, % at 57.5 µM; 410,000 tested, 4.5% active; AID 1259415, 2018; in the data active = activity change below about -60%; inconclusive = no clear call, values can overlap the other calls; inactive = above about -39%; note: % is set by controls: 0 for no effect and ±100 for the full control effect
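After 16 h attachment at 37C, HFF cells received test compound and HCMV-luciferase (1 PFU/cell); reporter luminescence read 72 h later, data normalized against buffer-only and known inhibitor Salinomycin.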
Pf growth 48h: Primary qHTS for delayed death inhibitors of the malarial parasite plastid, 48 hour incubation; P. falciparum luciferase growth in erythrocytes, 48 h; Potency, µM (series often up to 28.7 µM), for inactives: at the highest dose activity change, negative = inhibition, actives largely listed as inhibitors; 310,000 tested, 5.9% active; AID 504832, 2011; note: potency is the fitted concentration of half-maximal effect; % is set by controls: 0 for no effect and ±100 for the full control effect
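Luciferase-expressing parasites in RBCs, 2% Hct / 0.1% parasitemia final; RPMI 1640 + 0.5% Albumax; 37 C, 5% CO2, one generation; luminescence read-out, lower signal = inhibition.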
Active calls of the source: *. The list is not random: actives were taken first. Their share in the collection is about 21%. Unless noted, calls come from the whole dose curve; as a rule, active = well fitted inhibition curve with a large enough effect; inconclusive = small, poorly fitted or top-dose-only effect, or another doubt; inactive = no such curve, though single readings can be large or run the other way.

For CC1(c2ccccc2)NC(=O)N(CC(=O)Nc2ccccc2N2CCCC2)C1=O (configuration not stated) the results were HCV inhibitor -4%, Pf growth 96h -2%, HCMV inh -23 and Pf growth 48h inconclusive.
CN(Cc1ccccc1)c1ccc2cc(S(=O)(=O)N3CCCCC3)ccc2n1 was read as HCMV inh 3.
Clc1ccc(C2[C@H]3CN(CC4CCCCC4)[C@H](c4ccccc4)C34CC2(c2ccccc2)C4)cn1 (some centres not stated) was read as Shiga inhibitor 3, HCV inhibitor 13%, Cycloheximide cs -3, Pf growth 96h inconclusive, HCMV inh -6 and Pf growth 48h inconclusive.
For Cc1ccc(OCCCCn2cnc3ccccc32)c(C)c1 the results were Shiga inhibitor 16, HCV inhibitor inconclusive, Cycloheximide cs 7, Pf growth 96h inconclusive and HCMV inh -98*.
Screening CCOC(=O)c1ccc(-c2c(-c3ccccc3OC)sc3cc4c(cc23)OCO4)cc1F returned HCV inhibitor 3%, Pf growth 96h inconclusive, HCMV inh 26 and Pf growth 48h 1.9µM*.
Screening CN(C)S(=O)(=O)c1ccc(C(=O)NCCSc2c(-c3ccc(Br)cc3)[nH]c3ccccc23)cc1 returned HCMV inh -28.
O=S(=O)(Cc1cc(NCc2ccccc2)nc(-c2ccncc2)n1)c1ccccc1 was read as Shiga inhibitor -13, HCV inhibitor inconclusive, Cycloheximide cs -9, Pf growth 96h inconclusive, HCMV inh -8 and Pf growth 48h inconclusive.
Clc1ccc2c(c1)[C@H]1OCC[C@H]1[C@@H](c1ccco1)N2 was read as Shiga inhibitor 66*, HCV inhibitor -27%, Cycloheximide cs 25*, Pf growth 96h inconclusive, HCMV inh 42 and Pf growth 48h 100%.
`C/C(=N\Nc1ccc(Cl)cc1)c1ccncc1` gave Shiga inhibitor 47, HCV inhibitor -2%, Cycloheximide cs 21*, Pf growth 96h inconclusive, HCMV inh 19 and Pf growth 48h inconclusive.
For CC(C)NC(=O)CSc1nc2ccccc2n1CC(=O)N1CCc2ccccc21 the results were Shiga inhibitor -7, HCV inhibitor 9%, Cycloheximide cs -1, Pf growth 96h 13µM*, HCMV inh 38 and Pf growth 48h inconclusive.
For COCCCN1C(=O)c2ccc(C(=O)NCc3ccco3)cc2C1=O the results were Shiga inhibitor 45, HCV inhibitor 7%, Cycloheximide cs 29*, Pf growth 96h 9%, HCMV inh -12 and Pf growth 48h 4%.
Screening CCCCc1nc2cc(C(=O)N3CCC(OCCOC)CC3)ccc2o1 returned Shiga inhibitor 73*, HCV inhibitor 5%, Cycloheximide cs 28*, Pf growth 96h 9%, HCMV inh 0 and Pf growth 48h 10%.
For COc1ccc(C2=NN3C(C2)c2ccccc2OC3c2cccs2)cc1 (configuration not stated) the results were Shiga inhibitor 63*, HCV inhibitor inconclusive, Cycloheximide cs 59*, Pf growth 96h inconclusive, HCMV inh 128 and Pf growth 48h 70%.
For C=CCn1ccc(=NC=C(C#N)C#N)c2ccccc21 the results were Shiga inhibitor 22, HCV inhibitor -15%, Cycloheximide cs 2, Pf growth 96h inconclusive, HCMV inh -35 and Pf growth 48h inconclusive.
For CS(=O)(=O)c1nc(-c2cccs2)cc(C(F)(F)F)n1 the results were Shiga inhibitor -23, Cycloheximide cs -7, Pf growth 96h 13µM* and Pf growth 48h -10%.
For Cc1ccc(C)c(NC(=O)CN(C)C(=O)c2cc3c(s2)CCCCC3)c1 the results were HCV inhibitor -3%, Pf growth 96h -1%, HCMV inh -21 and Pf growth 48h inconclusive.

Compound activity: PubChem, National Center for Advancing Translational Sciences (NCATS)
